For 13 molecules, growth results are on record in PubChem BioAssay (NCI).

This is part of a sample that, as a whole, favours compounds with a hit. Of some 83,000 tested, about 20% had one in any assay.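 Method: cells in 96-well plates; compound added at one concentration; 48 h incubation; percent growth measured; values under 10 scored active.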 A number with no mark means an inactive call. Calls of active or inactive are those of the source.

Among the test systems are NCI-H23 lung; NCI-H226 lung; NCI-H322M lung; HOP-62 NSCLC; NCI-H460 lung; HOP-92 NSCLC; NCI-H522 lung; A549/ATCC NSCLC; 786-0 renal; COLO 205 colon.
Common to all, as to assay: NCI-60 one-dose screen, 48 h (100 = growth as untreated, 0 = no growth, -100 = all killed)
Details in all cases: 10 µM unless noted

As to `CC(=O)O[C@H]1C(=O)[C@@]2(C)[C@H]([C@H](OC(=O)c3ccccc3)[C@]3(O)C[C@H](OC(=O)[C@H](OC(=O)CCC(=O)OC4CCC(S/N=C(N)/N=C(\N)N(C)C)CC4)[C@@H](NC(=O)c4ccccc4)c4ccccc4)C(C)=C1C3(C)C)[C@]1(OC(C)=O)CO[C@@H]1C[C@@H]2O` (stereo not given in full), the growth in the test on NCI-H23 lung was 39.3%; in the test with NCI-H226 lung, 75.6%; with NCI-H322M lung it was 17.8%; with HOP-62 NSCLC it was 29.7%; with NCI-H460 lung it was 7.58% (active); in the test on HOP-92 NSCLC it was 54.9%. In addition, the growth in the test on NCI-H522 lung is -25.7% (active); in the test on A549/ATCC NSCLC, 28.5%; in the test with 786-0 renal, 33.3%; with COLO 205 colon it was -8.92% (active).
`O=S(=O)(Nc1ccc(Br)c(Cl)c1)c1ccc(-c2cnc(C3CC3)o2)cc1`: the growth was 29.7% in the test on NCI-H23 lung; 55.3% in the test on NCI-H226 lung; 39.2% in the test with NCI-H322M lung; 32.6% in the test on HOP-62 NSCLC; 11.9% with NCI-H460 lung; 40.8% with HOP-92 NSCLC. Also, the growth was -17.7% (active) in the test with NCI-H522 lung, 24.9% with A549/ATCC NSCLC, 39% in the test on 786-0 renal and -2.39% (active) in the test on COLO 205 colon.
Regarding `O=c1oc2c(C(F)(F)F)cccc2cc1-c1csc(Nc2ccc(OCCF)cc2)n1`, the growth in the test with NCI-H23 lung was 24.2%; in the test with NCI-H226 lung, 17.3%; in the test with NCI-H322M lung, 31%; with HOP-62 NSCLC, 22.5%; with NCI-H460 lung, 4.07% (active); in the test on HOP-92 NSCLC it was 27.4%. The growth with NCI-H522 lung is -42.9% (active); in the test on A549/ATCC NSCLC, 18.1%; in the test on 786-0 renal it was 9.77% (active); with COLO 205 colon, -71.8% (active).
For `COc1cc(-c2nn(-c3ccc(C(=O)O)cc3)cc2C(=O)O)ccc1O`, the growth with NCI-H23 lung was 63%; in the test on NCI-H226 lung, 102%; in the test on NCI-H322M lung it was 98.5%; in the test on HOP-62 NSCLC, 61.6%; in the test on NCI-H460 lung it was 61.9%; with HOP-92 NSCLC, 58.8%. The growth with NCI-H522 lung was 12%; in the test with A549/ATCC NSCLC it was 78.2%; with 786-0 renal it was 78.3%; in the test with COLO 205 colon, 113%.
Take `COc1cc2c(cc1-c1c(C)noc1C)ncc1nc(C3CCOCC3)n([C@@H](C)COC(F)F)c12`: the growth is 64.6% in the test on NCI-H23 lung; 58.2% in the test with NCI-H226 lung; 48.3% with NCI-H322M lung; 35% in the test on HOP-62 NSCLC; 61% in the test on NCI-H460 lung; 31.8% in the test with HOP-92 NSCLC. Moreover, the growth in the test with NCI-H522 lung was 33.9%; with A549/ATCC NSCLC, 42.4%; with 786-0 renal it was 49.6%; in the test with COLO 205 colon it was 26.9%.
In the case of `CN(C)c1ccc(N=Nc2ccc(Br)cn2)c(O)c1`, the growth in the test with NCI-H23 lung was 19.3%; in the test with NCI-H226 lung, 7.29% (active); in the test on NCI-H322M lung, 21.1%; in the test on HOP-62 NSCLC it was 18.5%; in the test with NCI-H460 lung, 3.96% (active); in the test with HOP-92 NSCLC, 50.3%. Also, the growth in the test on NCI-H522 lung was 14.4%; with A549/ATCC NSCLC, 10.3%; in the test with 786-0 renal, 20.5%; in the test with COLO 205 colon, 7.48% (active).
With `CN1CCN(c2ccc3nc(-c4ccc(OCCCCN5CCN(CCCCN6C(=O)c7cccc8cccc(c78)C6=O)CC5)cc4)[nH]c3c2)CC1`, the growth in the test on NCI-H23 lung was 85.3%; in the test on NCI-H226 lung, 86.6%; with NCI-H322M lung it was 90.5%; in the test with HOP-62 NSCLC, 64.1%; in the test with NCI-H460 lung it was 71.9%; in the test with HOP-92 NSCLC, -54.4% (active). The growth is 65% with NCI-H522 lung, 57.1% in the test on A549/ATCC NSCLC, 53% in the test with 786-0 renal and 77.8% in the test with COLO 205 colon.
On to `Cc1cc(N2CCOCC2)nc(N[C@@H]2CCC[C@H](Nc3ccnc4cc(Cl)ccc34)C2)n1`, for which the growth in the test on NCI-H23 lung was 62%; in the test on NCI-H226 lung, 34.2%; in the test on NCI-H322M lung, 27.2%; in the test with HOP-62 NSCLC, -15.2% (active); with NCI-H460 lung, 12.2%; with HOP-92 NSCLC, -21.7% (active). Also, the growth in the test on NCI-H522 lung was -26.8% (active); in the test on A549/ATCC NSCLC, 13.8%; with 786-0 renal, -73% (active); in the test on COLO 205 colon, -82% (active).
Take `CSc1nc(Nc2cccc(NC(=O)CCl)c2)c(C#N)c(-c2cccc([N+](=O)[O-])c2)n1`: the growth in the test on NCI-H23 lung is 40.3%; with NCI-H226 lung, 42.2%; in the test on NCI-H322M lung it was 97.4%; in the test with HOP-62 NSCLC, 86.5%; in the test with NCI-H460 lung it was 86.8%; in the test on HOP-92 NSCLC, 40.7%. Besides, the growth in the test on NCI-H522 lung is -55.9% (active); in the test with A549/ATCC NSCLC it was 95.9%; in the test with 786-0 renal, 73.2%; in the test on COLO 205 colon it was 35.9%.
As to `O=C(O)COc1ccc(Cl)cc1C1CCCCC1`, the growth with NCI-H23 lung was 102%; with NCI-H226 lung, 92.8%; in the test on NCI-H322M lung, 101%; in the test with HOP-62 NSCLC, 106%; in the test on NCI-H460 lung, 96.3%; in the test on HOP-92 NSCLC it was 111%. In addition, the growth with NCI-H522 lung is 99%; in the test on A549/ATCC NSCLC, 93.2%; in the test with 786-0 renal, 106%; in the test on COLO 205 colon, 119%.
Turning to `COc1ccc(C(=O)COc2ccc(/C=C3\COc4ccc(OC)cc4C3=O)cc2)cc1`, the growth in the test on NCI-H23 lung was 77.6%; with NCI-H226 lung, 85.9%; in the test with NCI-H322M lung it was 96.1%; in the test with HOP-62 NSCLC it was 110%; with NCI-H460 lung it was 104%; in the test with HOP-92 NSCLC, 77.7%. The growth is 70.1% in the test with NCI-H522 lung, 77.9% in the test with A549/ATCC NSCLC, 90.5% in the test with 786-0 renal and 122% with COLO 205 colon.
`O=C(CN1CCCCC1)Nc1ccc2oc(=O)ccc2c1`: the growth is 97.5% with NCI-H23 lung; 95.8% with NCI-H226 lung; 105% in the test with NCI-H322M lung; 99.7% in the test with HOP-62 NSCLC; 104% in the test with NCI-H460 lung; 91.3% in the test on HOP-92 NSCLC. The growth with NCI-H522 lung was 84.6%; in the test on A549/ATCC NSCLC, 100%; with 786-0 renal, 107%; with COLO 205 colon it was 119%.
`Cn1ccnc1C(=O)/C=C/c1ccccc1`: the growth was 33.1% in the test with NCI-H23 lung; 50.7% in the test with NCI-H226 lung; 10.4% in the test with NCI-H322M lung; -54.9% (active) with HOP-62 NSCLC; -17.9% (active) in the test on NCI-H460 lung; -9.57% (active) in the test with HOP-92 NSCLC. In addition, the growth with NCI-H522 lung was -67.4% (active); with A549/ATCC NSCLC it was 33.7%; in the test on 786-0 renal it was -35.6% (active); with COLO 205 colon it was 23%.
